# Results published in PubChem BioAssay AID463173 (ICCB-Longwood Screening Facility, Harvard Medical School, 2010).
# Screen size: about 52,000 compounds; about 1,700 (3.3%) were called active. The list comes from a sample in which actives are over-represented; it also holds similar structures and randomly drawn compounds. Values without a mark were called inactive. No stated cut-off is given here; in the data, active means survival mostly below about 52% (no sharp cut-off); inactive means mostly above about 56%.
# Tested on: Wild type
# Experiment: S. aureus survival, RN4220 and DeltatarO strains – OD600, teichoic acid synthesis inhibitors, primary screen (AID 463173)
# Details: S. aureus RN4220 wild type/DeltatarO growth, OD600, 18 h, active compounds read low, screened at 18.75 µg/mL (by protocol)
row,SMILES,survival
1,Cc1cc(S(=O)(=O)Nc2cc3c(cc2N2CCOCC2)n(C)c(=O)n3C)ccc1F,82%
2,COc1ccccc1CNC(=O)c1cccn1-c1nnc(N2CCCCC2)s1,10% (active)
3,CN1CCN(CC(=O)Nc2ccc(C(=O)NCC3CCCO3)cc2)CC1 (configuration not stated),108%
4,CCOC(=O)c1cnc2c(C)c(Cl)ccc2c1Nc1ccc(C)cc1C,140%
5,Cc1ccccc1CNC(=O)Cc1csc2ccccc12,94%
6,CCc1ccc(CNc2ccc3c(c2)ncn3C(C)(C)C)cc1,-16% (active)
7,O=C(CSc1nccn1Cc1ccc(Cl)cc1)Nc1nc2ccccc2s1,0% (active)
8,Cc1ccc(-c2nnc3ccccc3c2C(=O)Nc2cccc(C(F)(F)F)c2)cc1,120%
9,COC(=O)c1ccc(NC(=O)CSc2nc(=O)n(Cc3ccco3)c3c2CCC3)cc1,126%
10,Cc1cc(C)cc(Nc2nnc(-n3nc(C)cc3C)c3ccccc23)c1,86%
11,CCc1ccc(-c2nn(CC(=O)NC3CCCCC3)c3c2cnc2ccc(F)cc23)cc1,68%
12,COc1ccccc1N(C)C(=O)Cn1c(=O)oc2cc(S(=O)(=O)N3CCCC3)ccc21,127%
13,NS(=O)(=O)c1ccc(Nc2nc3nonc3nc2Nc2ccc(S(N)(=O)=O)cc2)cc1,109%
14,CCOC(=O)c1ccccc1Nc1cc(C)nc2nc(-c3ccco3)nn12,133%
15,COc1cc(C2NC(=O)c3c(sc4c3CCN(C)C4)N2)ccc1OC(=O)c1ccccc1 (configuration not stated),80%
16,CCOC(=O)c1noc2ncnc(N3CCN(c4cccc(Cl)c4)CC3)c12,75%
17,Cc1ccc(OCC(=O)OCc2cc(=O)n3nc(C4CCCCC4)sc3n2)cc1C,79%
18,CC(C)Oc1ccc(CNC(=O)c2ccccc2NC(=O)c2nsc3ccccc23)cc1,124%
19,COc1ccc(C(=O)NC2CC(=O)N(c3ccc4c(c3)OCCO4)C2)cc1 (configuration not stated),143%
20,Cc1cccn2c(=O)c(C(=O)N3CCN(c4ccc(Cl)cc4)CC3)cnc12,87%
21,COc1cccc(OC)c1C(=O)Nc1cccc(-c2cn3ccsc3n2)c1,72%
22,Cc1ccc(CCNC(=O)CCSCc2ccccc2Cl)cc1,-3% (active)
23,Cn1c(=O)c2c(-c3ccccc3)n3c(c2n(C)c1=O)C(c1cccc([N+](=O)[O-])c1)Nc1ccccc1-3 (configuration not stated),31%
24,CCCCN1C(=O)CN(C2CCCCCC2)C(=O)C1c1ccc(OCC)c(OC)c1 (configuration not stated),78%
25,Cc1cc(C)c(C#N)c(NC2CCCCC2)n1,92%

row,SMILES,survival
1,COc1cc(Cn2c(=O)sc3ccccc32)ccc1OCCC(C)C,-4% (active)
2,Cc1ccc(NC(=O)Cn2cc(S(=O)(=O)N3CCCC3)c(S(=O)(=O)N3CCCC3)c2)cc1F,126%
3,CC(C)CN(CCNC(=O)c1cn(C)c2ccc(S(=O)(=O)N3CCOCC3)cc2c1=O)CC(C)C,82%
4,CCOc1ccccc1NC(=O)CN1C(=O)C2(SCC(=O)N2c2cccc(F)c2)c2ccccc21 (configuration not stated),97%
5,O=S(=O)(c1ccccc1)c1nc(-c2ccccc2F)oc1N1CCOCC1,77%
6,Cc1cc(C)c(Cn2c(C(O)c3ccccc3)nc3ccccc32)c(C)c1 (configuration not stated),11% (active)
7,COc1ccc(-n2ncc3c(NCCCOC(C)C)ncnc32)cc1,-2% (active)
8,Cc1ccc(OCc2nc3ccccc3n2CCOc2ccc(Cl)cc2)cc1,26% (active)
9,Oc1ccc(/C=C/c2nc(-c3ccccc3O)n(-c3ccccc3)n2)c(O)c1,-1% (active)
10,CCS(=O)(=O)c1ncc(Cl)c(C(=O)Nc2ccccc2)n1,70%
11,Cc1ccc(-c2noc(CNC(=O)c3ccc(C(C)(C)C)cc3)n2)cc1,89%
12,CCOC(=O)c1ccc2oc(=O)n(Cc3ccccc3)c2c1,68%
13,Cc1ccc(C)c(N2CCN(C(=O)c3cc(C)nc4c3c(C)nn4-c3cccc(F)c3)CC2)c1,0% (active)
14,Cc1cc2nc3c(=O)n(C)c(=O)n(C)c3nc2cc1N=CN(C)C,77%
15,Cc1ccc(NC(=O)Cn2c(=O)ccc3cc(S(=O)(=O)N4CCC(C)CC4)ccc32)cc1Cl,88%
16,CCOc1cc(C(=O)NCc2nc(-c3cccc(C)c3)no2)cc(OCC)c1OCC,89%
17,COc1ccc2sc(N)nc2c1,115%
18,Cc1ccccc1SCC(=O)O,106%
19,COCCN1C(=O)c2[nH]nc(-c3ccccc3O)c2C1c1ccc(Cl)c(Cl)c1 (configuration not stated),3% (active)
20,CCN(CC)CCNC(=O)c1ccc2c(c1)sc1nc(-c3ccc(F)cc3)cn12,27%
21,Cc1cc(C)c(Cn2c3ccccc3c3cnn(CC(=O)NC4CCCCCC4)c(=O)c32)c(C)c1,127%
22,CCCCNc1nc2c(c(=O)n(Cc3ccccc3)c(=O)n2C)n1C,67%
23,CCC1=Nc2cc(C(=O)NCCN(CC)CC)ccc2Sc2ccccc21,93%
24,COc1ccc(-n2c(=O)c3sc4ccccc4c3n(Cc3ccccc3)c2=O)cc1,81%
25,CC(=O)c1ccc(NC(=O)c2cc3c([nH]c2=O)CC(c2ccccc2)CC3=O)cc1 (configuration not stated),85%

row,SMILES,survival
1,O=S(=O)(c1ccc(Nc2ccc(-c3ccccc3)nn2)cc1)N1CCCC1,104%
2,Cc1ccc2nc(Nc3ccc(Br)cc3)nc(-c3ccccc3)c2c1,56%
3,Cc1cccc(C)c1OCCn1c(C2CC(=O)N(Cc3ccc(F)cc3)C2)nc2ccccc21 (configuration not stated),-4% (active)
4,COc1ccccc1NC(=O)N1c2ccccc2Sc2ccccc21,-1% (active)
5,CCc1ccc(OCCn2c(C3CC(=O)N(Cc4ccc(F)cc4)C3)nc3ccccc32)cc1 (configuration not stated),-14% (active)
6,Cc1cc(C)n(-c2nc3ccccc3nc2Nc2ccc(N(C)C)cc2)n1,2% (active)
7,Cc1nn(-c2ccccc2)c2sc(C(=O)Nc3ccc(Cl)cc3Cl)cc12,72%
8,Nc1ncnc2sc3c(c12)CCCC3,109%
9,CC(C)(C)c1ccc(-c2noc(CCC(=O)Nc3cccc(Cl)c3)n2)cc1,87%
10,COc1ccc(OC)c(CNC(=O)c2c(C)oc3ncn(C)c(=O)c23)c1,70%
11,Cn1c(COc2ccccc2Br)nc2ccccc21,106%
12,Cc1ccc(CNC(=O)C(=O)NCC(c2ccco2)S(=O)(=O)c2cccs2)cc1 (configuration not stated),75%
13,Cc1ccc(Nc2c(-c3ccccc3O)nc3ccc(Br)cn23)cc1,101%
14,O=C(NCCc1ccccc1)C1COc2ccccc2C1 (configuration not stated),10% (active)
15,CNS(=O)(=O)c1ccccc1C(=O)N/N=C/c1ccc(OC)c(OC)c1,102%
16,CCCC12CN3CC(CCC)(CN(C1)C3c1ccc(OC(C)C)cc1)C2=O (configuration not stated),39%
17,CCc1ccc(OC(C)C(=O)N2CCC(c3nc4ccccc4o3)CC2)cc1 (configuration not stated),92%
18,Cc1oc2ncn(CC(C)C)c(=O)c2c1C(=O)NCCCN1CCCCC1,73%
19,Cn1nnnc1SCCNCc1ccccc1OCc1ccc(Cl)cc1Cl,56%
20,CCN(C(=O)Cn1ncc2c(=O)oc3ccc(C)cc3c21)c1cc(OC)ccc1OC,86%
21,CC(C)(C)c1ccc(-c2nnc(-c3ccccc3NC(=O)c3ccc(F)cc3F)o2)cc1,144%
22,CCc1nc2ccccc2n1CC(C)C(=O)O (configuration not stated),108%
23,C=CCn1c(C(=O)OCC)cc2oc(C)cc21,111%
24,Cc1cccc(NC(=O)c2ccc(F)c(S(=O)(=O)N3CCC4(CC3)OCCO4)c2)c1,71%
25,CCCOc1ccc(-c2nc(N3CCC(C)CC3)c3ccccc3n2)cc1,-2% (active)

row,SMILES,survival
1,CCc1nn(CC(=O)NCC(C)c2ccccc2)c(=O)c2cc3c(OC)cccc3n12 (configuration not stated),89%
2,Cc1ccc(Cl)cc1N1CCN(C(=O)c2cc3c(=O)oc4ccccc4c3s2)CC1,71%
3,O=C(Nc1ccc(NC(=O)c2cccs2)cc1)c1cccs1,113%
4,CCn1cc2nc(SCc3cccc(C(F)(F)F)c3)n(Cc3ccc(Cl)cc3)c(=O)c2n1,146%
5,CCN(c1ncnc2c1cnn2-c1cc(Cl)ccc1C)C1CCCCC1,80%
6,Cc1cccc(C)c1OCCn1c(CCNC(=O)C2CCCCC2)nc2ccccc21,65%
7,COc1ccccc1CNC(=O)c1ccc(CN2CC(=O)N3CCCCC3C2=O)cc1 (configuration not stated),72%
8,COc1ccc2sc(N(Cc3cccnc3)C(=O)c3cccs3)nc2c1,64%
9,CCN(CC)CCNc1ncnc2c1cnn2-c1cc(Cl)ccc1C,98%
10,COC(=O)c1cc2c(cc1NC(=O)c1cnn(-c3ccccc3)c1-n1cccc1)OCO2,80%
11,CCN1CCC(N(Cc2cccc(OC)c2)C(=O)Nc2cccc(C)c2C)CC1,-3% (active)
12,C/C(=N\NC(N)N)C1CCCCCCCCCCC1,-1% (active)
13,COc1ccc(C(=O)Nc2ccc3nc(N4CCC(C)CC4)cc(C)c3c2)cc1,86%
14,CCCCN(CCCC)c1ncnc2c1cnn2-c1cccc(C)c1,91%
15,CCOC(=O)c1c(C)[nH]c(C)c1S(=O)(=O)NCC(=O)Nc1cc(Cl)ccc1OC,-6% (active)
16,O=C(Nc1ccc2nc(C3CC3)n(Cc3ccccc3)c(=O)c2c1)C1CC1,104%
17,COc1cc(-c2nc(SCC(=O)Nc3ccc(C)cc3)c(-c3ccc(F)cc3)[nH]2)cc(OC)c1OC,106%
18,CCN(CC)c1nc2c(S(=O)(=O)c3ccccc3)nnn2c2ccc(Cl)cc12,9% (active)
19,CC1CCN(C(=O)CSc2n[nH]c(-c3ccc(F)cc3)n2)CC1,76%
20,O=C(NCc1ccc(F)cc1)c1ccc2c(Cl)c3c(nc2c1)CCCC3,62%
21,COc1ccc(C2C(C(=O)Nc3ccc(C)cc3C)=C(C)Nc3nc4ccccc4n32)c(OC)c1 (configuration not stated),65%
22,Cc1ccccc1CNC(=O)Cn1ncn2nc(-c3cccs3)cc2c1=O,120%
